PME-1 primary: blocks human protein phosphatase methylesterase 1; recombinant PME-1, FP-Rh probe fluorescence polarization; inhibition, % at 5.9 µM; Q9Y570; AID 2130; 320,000 tested, 0.53% active;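 active = inhibition above the campaign mean of all compounds plus 3 SD, cut at about 26% in these data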;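 also: competitive labeling of PME-1 active site by serine hydrolase directed probe; 0% = PME-1 with DMSO and 100% = wells lacking PME-1 enzyme; inhibitors block probe labeling so polarization falls and inhibition rises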
pPAFAH FP inh: pPAFAH (human) enzyme inhibition. recombinant pPAFAH, FP-rhodamine probe fluorescence polarization. AID 463082. Q13093. 330,000 tested, 1.5% active. inhibition, % at 3.39 µM;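 active = inhibition above the mean inhibition across the screen plus 3 SD, cut at about 25% in these data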;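 also: inhibitors block binding of the rhodamine activity-based probe so polarization drops; 0% = enzyme with DMSO and 100% = wells lacking pPAFAH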
PAFAH1B2 inh: inhibitors of human PAFAH1B2; P68402; recombinant PAFAH1B2, FP-rhodamine activity probe, fluorescence polarization; inhibition, % at 3.39 µM; 340,000 tested, 1.2% active; AID 492953;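 active = inhibition above the mean of all tested compounds plus 3 SD, cut at about 24% in these data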;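 also: 0% = enzyme with DMSO and 100% = wells lacking PAFAH1B2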
Target sequence (P68402 whole entry, looked up): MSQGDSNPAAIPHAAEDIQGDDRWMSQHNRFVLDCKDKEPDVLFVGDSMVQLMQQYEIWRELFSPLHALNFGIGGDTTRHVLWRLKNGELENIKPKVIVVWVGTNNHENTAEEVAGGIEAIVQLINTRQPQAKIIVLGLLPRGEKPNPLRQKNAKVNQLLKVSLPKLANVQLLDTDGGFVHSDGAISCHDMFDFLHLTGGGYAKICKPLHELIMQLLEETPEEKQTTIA
Fam108B counter: counter-screen for RBBP9 inhibitors: inhibitors of mouse Fam108B | recombinant Fam108B, FP-Rh probe fluorescence polarization | inhibition, % at 9.51 µM | 300,000 tested, 0.33% active;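 active = inhibition above the screen mean inhibition plus 3 SD, computed separately per campaign, cut at about 18% in these data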;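 also: inhibitors lower polarization as less probe binds the enzyme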
PAFAH1B3 inh: inhibitors of human PAFAH1B3. 340,000 tested, 0.28% active. Q15102. inhibition, % at 3.39 µM. recombinant PAFAH1B3, FP-rhodamine probe, fluorescence polarization;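 active = inhibition above the screen-wide average of all tested compounds plus 3 SD, cut at about 25% in these data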;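 also: 0% = enzyme with DMSO only and 100% = wells lacking PAFAH1B3 protein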
Target sequence (Q15102 whole entry, looked up): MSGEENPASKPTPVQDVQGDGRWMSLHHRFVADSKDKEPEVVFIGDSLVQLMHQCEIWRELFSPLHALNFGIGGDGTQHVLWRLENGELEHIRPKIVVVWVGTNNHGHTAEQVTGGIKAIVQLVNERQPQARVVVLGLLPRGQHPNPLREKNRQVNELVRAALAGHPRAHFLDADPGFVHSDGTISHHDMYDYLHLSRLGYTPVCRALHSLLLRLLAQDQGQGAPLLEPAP
PAFAH2 FP inh: PAFAH2 (human) inhibition; Q99487; recombinant PAFAH2, FP-rhodamine activity probe, fluorescence polarization; inhibition, % at 3.39 µM; 340,000 tested, 0.99% active;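 active = inhibition above the mean over all tested compounds plus 3 SD, cut at about 30% in these data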;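 also: inhibitors block probe labeling of enzyme so polarization drops; 0% = enzyme with DMSO and 100% = wells lacking PAFAH2 protein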
Active calls of the source: *; x = not tested or not shown. Only some compounds are listed: those with a hit (about 2.9% of all), similar ones and a draw of the others.

SMILES | PME-1 primary | pPAFAH FP inh | PAFAH1B2 inh | Fam108B counter | PAFAH1B3 inh | PAFAH2 FP inh
Cc1ccc(C)c(OCCC(=O)OCC(=O)NNC(=O)c2ccccc2)c1 | 2.5 | 31.1* | 1.6 | x | 3.1 | -0.5
O=C(CSc1nc2ccccc2s1)NCCOc1ccccc1 | 0.7 | 12.2 | 26.6* | -2.8 | 4.1 | -6.1
COc1cc(OC)cc(-c2nc3cc(C)ccc3o2)c1 | -2.3 | -0.8 | 1.8 | -0.8 | 8.1 | -8.3
COc1ccc(NC(=S)N/N=C2/CCCc3c(C)cc(C)cc32)cc1 | -3.4 | -3.4 | -2.4 | -3.6 | 1.2 | 5.1
COc1ccc(NS(=O)(=O)c2ccc(NC(=O)C3CCCO3)cc2)cc1 (stereo not drawn) | 4.9 | 26.0* | 1.5 | 2.5 | -0.8 | -5.7
CCOc1ncccc1C(=O)OCC(=O)Nc1ccc(S(=O)(=O)N2CCCC2)cc1 | 3.0 | 1.8 | 0.0 | x | 15.1 | 9.8
COc1ccccc1NC(=O)CCC(=O)Nc1nnc(C(F)(F)F)s1 | 88.5* | -1.4 | 1.9 | 0.0 | 3.1 | -7.7
CC(=O)Nc1nc(-c2ccc3c(c2)CCN3S(C)(=O)=O)cs1 | -3.1 | -2.2 | -4.3 | -2.5 | 1.3 | 0.7
COc1cc(C2C3=C(COC3=O)Oc3cc4c(cc32)OCO4)cc(OC)c1OC(C)=O (stereo not drawn) | x | x | 5.6 | x | 9.9 | -4.2
C=CCOc1c(Br)cc(/C=C2\SC(=Nc3ccccc3)NC2=O)cc1OC | x | x | -5.4 | x | 7.8 | -6.3
CC1(OC(=O)CCc2ccccc2)C(=O)C=C2C=C(c3ccc(C#N)cc3)N(c3ccccc3)C=C2C1=O (stereo not drawn) | -3.7 | 12.3 | 0.7 | 2.8 | 11.0 | 1.9
CCS(=O)(=O)c1ccc(-c2cccc(NC(=O)COc3ccccc3)c2)nn1 | 2.6 | 4.3 | -1.9 | 1.6 | 8.3 | 0.3
Cc1ccc(S(=O)(=O)N2CCC(=O)N(C(COC(=O)Nc3ccccc3)Cc3ccccc3)CC2)cc1 (stereo not drawn) | -7.2 | 7.1 | 34.8* | -0.3 | 5.8 | 4.3
CC(C)(C)c1ccc(C(=O)NCCC(=O)NNC(=O)COc2ccccc2F)cc1 | x | 2.2 | 25.3* | x | 3.7 | -7.7
O=C(CCN1CCN(S(=O)(=O)c2ccc(Cl)cc2)CC1)Nc1ccc(F)cc1 | -2.2 | -0.6 | 25.5* | -2.5 | 8.7 | -5.0
Cc1noc(C)c1S(=O)(=O)N(C)C[C@H]1Oc2c(NC(=O)NC(C)C)cccc2C(=O)N([C@H](C)CO)C[C@@H]1C | x | -1.0 | 0.4 | x | 3.9 | -4.0
Cc1c(NC(=O)CSc2ccc(Cl)cc2)cccc1-c1nc2ncccc2o1 | -0.9 | 18.1 | 25.1* | -6.6 | 2.5 | -0.4
CCOc1ccc(N(CC(=O)NCCc2ccc(Cl)cc2)S(=O)(=O)c2c(C)[nH]c(=O)[nH]c2=O)cc1 | -1.0 | 5.9 | 28.1* | -0.8 | 11.4 | 7.0
CC1CCN(S(=O)(=O)c2ccc(NC(=O)CN3CCOCC3)cc2)CC1 | -2.3 | 2.6 | 32.9* | -1.4 | 17.4 | 9.4
O=C(Nc1ccc(S(=O)(=O)NC2=NCCCCC2)cc1)c1ccc(Cl)c([N+](=O)[O-])c1 | x | 5.2 | 2.6 | x | -2.4 | 6.4
Cc1ccc(C)c(C(=O)N(Cc2nc(-c3ccc(Cl)cc3)no2)C(C)C)c1 | -1.1 | 27.0* | -1.2 | 1.0 | 1.2 | 4.2
CCCc1c(-c2ccc(O)cc2)nn(-c2ccc(O)cc2)c1-c1ccc(O)cc1 | -9.0 | 33.2* | 4.7 | 2.8 | 11.4 | 0.8
N=C1/C(=C\c2coc3ccccc3c2=O)C(=O)N=C2SC=CN12 | 14.8 | 8.2 | 2.5 | 9.1 | 2.2 | 9.8
C/C(=N\NC(=O)CCc1ccccc1)C1C(=O)c2ccccc2C1=O | 3.2 | 12.2 | 6.6 | -2.4 | 22.3 | 15.6
CC(C)(C)OC(=O)NCCCC1=CC2=CC(=O)C(C)(O)C(=O)C2=CO1 (stereo not drawn) | -2.1 | 32.2* | x | 0.5 | x | x
SMILES | PME-1 primary | pPAFAH FP inh | PAFAH1B2 inh | Fam108B counter | PAFAH1B3 inh | PAFAH2 FP inh
COc1ccccc1N1CCN(CCN2C(=O)CC(=C3c4ccccc4-c4ccccc43)C2=O)CC1 | 3.3 | 29.0* | x | 6.0 | x | x
COc1ccc(-c2c(-c3cc(OC)cc(OC)c3)n(C)c3ccc(Br)cc23)cc1 | 1.7 | 0.7 | -0.3 | x | 10.4 | 3.4
C/C(=N\NS(=O)(=O)c1ccccc1)c1cccc(NC(=O)c2cccc(Cl)c2)c1 | -2.6 | 24.9* | -2.4 | 1.4 | 8.9 | -0.3
C=CCn1c(C)cc(C(=O)CSc2nnc(-c3cccc(S(=O)(=O)N(CC)CC)c3)o2)c1C | -2.6 | 3.7 | 2.8 | -1.3 | -0.3 | -4.4
COc1ccccc1-c1n[nH]c(=S)n1-c1ccccc1 | 3.2 | 3.0 | 25.1* | 12.2 | -0.8 | 7.1
CC1(OC(=O)c2cccs2)C(=O)C=C2C=C(c3ccsc3)OC=C2C1=O (stereo not drawn) | -1.9 | 55.6* | x | 5.8 | x | x
O=C(COC(=O)c1ccc(Cl)c(Cl)c1)NC1CCCC1 | -3.9 | 34.2* | 5.0 | -1.7 | 9.1 | 57.8*
Cc1cccc(C(=O)Nc2sc(-c3ccccc3)cc2C(=O)O)c1 | 25.2 | 34.4* | 32.5* | 8.4 | 8.6 | 23.2
Cc1nn(-c2ccccc2)c(Cl)c1/C=N/Nc1ccc(Cl)c(C(=O)O)c1 | -0.8 | 6.6 | 7.1 | 7.3 | 5.2 | 20.1
CC1C/C(=N/N2C(=O)CSC2=S)CC(C)(C)C1 (stereo not drawn) | 2.7 | -3.9 | 18.7 | -6.3 | 6.9 | 6.4
S=c1[nH]nc(-c2ccco2)n1C1CCCCC1 | 0.1 | 3.5 | 26.1* | 1.3 | 10.2 | 3.7
CC1(C)CC2CC(C)(CN2S(=O)(=O)c2cccc(C(=O)OCC(N)=O)c2)C1 (stereo not drawn) | -1.1 | 2.4 | 28.4* | 3.5 | 1.7 | 3.2
C=CCN(CC=C)C(=S)NCCc1ccc(OC)c(OC)c1 | 0.8 | 1.6 | 1.1 | 2.1 | 2.2 | 0.9
O=C(O)c1cc(S(=O)(=O)NC(Cc2c[nH]c3ccccc23)C(=O)O)ccc1Cl (stereo not drawn) | 0.1 | 6.1 | 25.2* | 1.5 | 5.0 | 7.0
CC(=O)CSc1nnc(-c2ccc(S(=O)(=O)N3CCC(C)CC3)cc2)o1 | -2.2 | 1.2 | 16.0 | -2.1 | 0.6 | -11.5
O=C1[C@H](Cc2ccccc2)NCC=CC[C@H](c2ccc(Cl)cc2)N1Cc1ccccc1 | x | x | 27.4* | x | 1.8 | -4.8
NC(=O)C1CC(=O)N(c2ccc(OCc3ccc(Cl)cc3)cc2)C1 (stereo not drawn) | 6.5 | 9.3 | 28.1* | 0.2 | 4.1 | -5.5
c1ccc2c(c1)[nH]c1ccccc12 | -0.3 | -2.5 | 24.9* | -0.2 | 8.6 | 0.6
CCCc1cc(=O)[nH]c(SCC(=O)NC2CCCc3ccccc32)n1 (stereo not drawn) | 1.1 | -1.4 | 25.8* | -1.6 | -3.2 | 1.1
Cc1c2cnn(CC(=O)Nc3c(F)c(F)cc(F)c3F)c(=O)c2c(C)n1Cc1ccccc1F | -15.9 | 26.8* | -2.9 | -16.6 | -6.5 | 21.5
Cc1nc(CCN2C(=O)c3ccccc3C2=O)cs1 | 0.1 | 4.8 | -1.1 | 0.6 | 5.2 | -2.8
CC(C)CNC(=O)C(=O)Nc1cc2c3c(c1)CCC(=O)N3CCC2 | -7.9 | 4.4 | 6.0 | 1.3 | 5.2 | 2.1
Cc1ccc(OC(C)C(=O)Nc2ncc(Cl)cc2Cl)c([N+](=O)[O-])n1 (stereo not drawn) | x | 1.6 | 3.5 | x | 10.3 | -0.4
CCCCCCC(=O)NCC(=O)OCC(=O)c1ccccc1 | 0.6 | 6.4 | -2.9 | -1.6 | 5.4 | 1.8
